# Experimental data published in the supplement of paper PMC4022240.
# ± gives the standard deviation.
# T1: HaloTag-ATRX ADD domain (163-292)
# T1 chain: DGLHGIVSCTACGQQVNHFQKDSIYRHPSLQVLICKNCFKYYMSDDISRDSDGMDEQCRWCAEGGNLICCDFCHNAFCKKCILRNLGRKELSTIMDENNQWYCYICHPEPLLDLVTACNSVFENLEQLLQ
# Legend:
# Assay in all cases: peptide microarray binding signal (635 nm), min-max normalized on array (fraction of array maximum); higher = stronger binding
# Conditions in all cases: peptide region: H3 20-32
# [1] = molecular target: T1, HaloTag-ATRX ADD domain (163-292)
# In short: (§1)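 Within each library, mean intensities of triplicate spots were min-max scaled to give the binding signal. The spots were histone 13-mer peptide–cellulose conjugates on nitrocellulose with a Cy3 tracer, blocked overnight at 4°C. They were then probed for 1 h at 4°C using biotin-labelled HaloTag reader fusions (10 nM to 1 μM) with streptavidin-Alexa Fluor 647 or rabbit histone antibodies (1:10,000 to 1:2,000) with anti-rabbit Alexa 647, and scanned at 635 nm for signal and 532 nm for misprints on an Axon GenePix 4000B.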
# [2] = molecular target: HaloTag-ING2 PHD (mouse Ing2 200-280)
# In short: as §1
# [3] = molecular target: anti-H3K4me3 antibody ab8580
# In short: as §1
# [4] = molecular target: anti-H3K9me3 antibody ab8898
# In short: as §1
# [5] = peptide modifications: H3K23ac H3K27ac, binder concentration: 1:2,000 dilution
# [6] = peptide modifications: H3K23ac H3K27ac, binder concentration: 1:10,000 dilution
# [7] = peptide modifications: H3K23ac H3K27me1, binder concentration: 1:2,000 dilution
# [8] = peptide modifications: H3K23ac H3K27me1, binder concentration: 1:10,000 dilution
# [9] = peptide modifications: H3K23ac H3K27me2, binder concentration: 1:2,000 dilution
# [10] = peptide modifications: H3K23ac H3K27me2, binder concentration: 1:10,000 dilution
# [11] = peptide modifications: H3K23ac H3K27me3, binder concentration: 1:2,000 dilution
# [12] = peptide modifications: H3K23ac H3K27me3, binder concentration: 1:10,000 dilution
# [13] = peptide modifications: H3K23ac, binder concentration: 1:2,000 dilution
# [14] = peptide modifications: H3K23ac, binder concentration: 1:10,000 dilution
# [15] = peptide modifications: H3K23me1, binder concentration: 1:2,000 dilution
# [16] = peptide modifications: H3K23me1, binder concentration: 1:10,000 dilution
# [17] = peptide modifications: H3K23me1 H3K27ac, binder concentration: 1:2,000 dilution
# [18] = peptide modifications: H3K23me1 H3K27ac, binder concentration: 1:10,000 dilution
# [19] = peptide modifications: H3K23me1 H3K27me1, binder concentration: 1:2,000 dilution
# [20] = peptide modifications: H3K23me1 H3K27me1, binder concentration: 1:10,000 dilution
# [21] = peptide modifications: H3K23me1 H3K27me2, binder concentration: 1:2,000 dilution
# [22] = peptide modifications: H3K23me1 H3K27me2, binder concentration: 1:10,000 dilution
# [23] = peptide modifications: H3K23me1 H3K27me3, binder concentration: 1:2,000 dilution
# [24] = peptide modifications: H3K23me1 H3K27me3, binder concentration: 1:10,000 dilution
binder,measurement,setting,value
LATKAARKSAPAT [H3 20-32 L A T Kac A A R Kac S A P A T],peptide microarray binding signal,"[1]; peptide modifications: H3K23ac H3K27ac, binder concentration: 50 nM",0.0196 ± 0.0013
same,peptide microarray binding signal,"[1]; peptide modifications: H3K23ac H3K27ac, binder concentration: 500 nM",0.0397 ± 0.0034
same,peptide microarray binding signal,"[2]; peptide modifications: H3K23ac H3K27ac, binder concentration: 10 nM",0.0424 ± 0.0038
same,peptide microarray binding signal,"[2]; peptide modifications: H3K23ac H3K27ac, binder concentration: 100 nM",0.0536 ± 0.0026
same,peptide microarray binding signal,[3]; [5],0.0164 ± 0.0012
same,peptide microarray binding signal,[3]; [6],0.0172 ± 0.00041
same,peptide microarray binding signal,[4]; [5],0.016 ± 0.002
same,peptide microarray binding signal,[4]; [6],0.00848 ± 0.00094
LATKAARKSAPAT [H3 20-32 L A T Kac A A R Kme S A P A T],peptide microarray binding signal,"[1]; peptide modifications: H3K23ac H3K27me1, binder concentration: 50 nM",0.0068 ± 0.00024
same,peptide microarray binding signal,"[1]; peptide modifications: H3K23ac H3K27me1, binder concentration: 500 nM",0.0141 ± 0.0013
same,peptide microarray binding signal,"[2]; peptide modifications: H3K23ac H3K27me1, binder concentration: 10 nM",0.0291 ± 0.00095
same,peptide microarray binding signal,"[2]; peptide modifications: H3K23ac H3K27me1, binder concentration: 100 nM",0.0373 ± 0.0027
same,peptide microarray binding signal,[3]; [7],0.0154 ± 0.0014
same,peptide microarray binding signal,[3]; [8],0.0175 ± 0.003
same,peptide microarray binding signal,[4]; [7],0.00459 ± 0.00035
same,peptide microarray binding signal,[4]; [8],0.00513 ± 0.00045
LATKAARKSAPAT [H3 20-32 L A T Kac A A R Kme2 S A P A T],peptide microarray binding signal,"[1]; peptide modifications: H3K23ac H3K27me2, binder concentration: 50 nM",0.00426 ± 0.0002
same,peptide microarray binding signal,"[1]; peptide modifications: H3K23ac H3K27me2, binder concentration: 500 nM",0.00929 ± 0.0011
same,peptide microarray binding signal,"[2]; peptide modifications: H3K23ac H3K27me2, binder concentration: 10 nM",0.0152 ± 0.0015
same,peptide microarray binding signal,"[2]; peptide modifications: H3K23ac H3K27me2, binder concentration: 100 nM",0.0206 ± 0.00053
same,peptide microarray binding signal,[3]; [9],0.00765 ± 0.0019
same,peptide microarray binding signal,[3]; [10],0.00719 ± 0.00029
same,peptide microarray binding signal,[4]; [9],0.00344 ± 0.001
same,peptide microarray binding signal,[4]; [10],0.00329 ± 0.00032
LATKAARKSAPAT [H3 20-32 L A T Kac A A R Kme3 S A P A T],peptide microarray binding signal,"[1]; peptide modifications: H3K23ac H3K27me3, binder concentration: 50 nM",0.006363 ± 3.7e-05
same,peptide microarray binding signal,"[1]; peptide modifications: H3K23ac H3K27me3, binder concentration: 500 nM",0.00867 ± 0.00016
same,peptide microarray binding signal,"[2]; peptide modifications: H3K23ac H3K27me3, binder concentration: 10 nM",0.0207 ± 0.00046
same,peptide microarray binding signal,"[2]; peptide modifications: H3K23ac H3K27me3, binder concentration: 100 nM",0.0281 ± 0.00085
same,peptide microarray binding signal,[3]; [11],0.0464 ± 0.0087
same,peptide microarray binding signal,[3]; [12],0.044 ± 0.0054
same,peptide microarray binding signal,[4]; [11],0.253 ± 0.019
same,peptide microarray binding signal,[4]; [12],0.122 ± 0.0084
LATKAARKSAPAT [H3 20-32 L A T Kac A A R K S A P A T],peptide microarray binding signal,"[1]; peptide modifications: H3K23ac, binder concentration: 50 nM",0.00514 ± 8.6e-05
same,peptide microarray binding signal,"[1]; peptide modifications: H3K23ac, binder concentration: 500 nM",0.00843 ± 0.00057
same,peptide microarray binding signal,"[2]; peptide modifications: H3K23ac, binder concentration: 10 nM",0.0139 ± 0.0003
same,peptide microarray binding signal,"[2]; peptide modifications: H3K23ac, binder concentration: 100 nM",0.021 ± 0.00086
same,peptide microarray binding signal,[3]; [13],0.00479 ± 0.00097
same,peptide microarray binding signal,[3]; [14],0.00388 ± 0.00011
same,peptide microarray binding signal,[4]; [13],0.002703 ± 1.4e-05
same,peptide microarray binding signal,[4]; [14],0.00265 ± 8.4e-05
LATKAARKSAPAT [H3 20-32 L A T Kme A A R K S A P A T],peptide microarray binding signal,"[1]; peptide modifications: H3K23me1, binder concentration: 50 nM",0.0042 ± 0.00011
same,peptide microarray binding signal,"[1]; peptide modifications: H3K23me1, binder concentration: 500 nM",0.00714 ± 0.00042
same,peptide microarray binding signal,"[2]; peptide modifications: H3K23me1, binder concentration: 10 nM",0.0107 ± 0.00011
same,peptide microarray binding signal,"[2]; peptide modifications: H3K23me1, binder concentration: 100 nM",0.0176 ± 0.00097
same,peptide microarray binding signal,[3]; [15],0.00564 ± 0.0011
same,peptide microarray binding signal,[3]; [16],0.0116 ± 0.0039
same,peptide microarray binding signal,[4]; [15],0.00267 ± 0.00032
same,peptide microarray binding signal,[4]; [16],0.00242 ± 0.00013
LATKAARKSAPAT [H3 20-32 L A T Kme A A R Kac S A P A T],peptide microarray binding signal,"[1]; peptide modifications: H3K23me1 H3K27ac, binder concentration: 50 nM",0.0232 ± 0.00051
same,peptide microarray binding signal,"[1]; peptide modifications: H3K23me1 H3K27ac, binder concentration: 500 nM",0.0506 ± 0.0021
same,peptide microarray binding signal,"[2]; peptide modifications: H3K23me1 H3K27ac, binder concentration: 10 nM",0.058 ± 0.0036
same,peptide microarray binding signal,"[2]; peptide modifications: H3K23me1 H3K27ac, binder concentration: 100 nM",0.0801 ± 0.006
same,peptide microarray binding signal,[3]; [17],0.0267 ± 0.0037
same,peptide microarray binding signal,[3]; [18],0.0268 ± 0.003
same,peptide microarray binding signal,[4]; [17],0.0161 ± 0.0018
same,peptide microarray binding signal,[4]; [18],0.0113 ± 0.0012
LATKAARKSAPAT [H3 20-32 L A T Kme A A R Kme S A P A T],peptide microarray binding signal,"[1]; peptide modifications: H3K23me1 H3K27me1, binder concentration: 50 nM",0.00404 ± 0.00027
same,peptide microarray binding signal,"[1]; peptide modifications: H3K23me1 H3K27me1, binder concentration: 500 nM",0.00976 ± 0.00044
same,peptide microarray binding signal,"[2]; peptide modifications: H3K23me1 H3K27me1, binder concentration: 10 nM",0.015 ± 0.00066
same,peptide microarray binding signal,"[2]; peptide modifications: H3K23me1 H3K27me1, binder concentration: 100 nM",0.0215 ± 0.0021
same,peptide microarray binding signal,[3]; [19],0.0102 ± 0.0036
same,peptide microarray binding signal,[3]; [20],0.01 ± 0.00092
same,peptide microarray binding signal,[4]; [19],0.00488 ± 0.00067
same,peptide microarray binding signal,[4]; [20],0.0045 ± 0.00019
LATKAARKSAPAT [H3 20-32 L A T Kme A A R Kme2 S A P A T],peptide microarray binding signal,"[1]; peptide modifications: H3K23me1 H3K27me2, binder concentration: 50 nM",0.00395 ± 5.6e-05
same,peptide microarray binding signal,"[1]; peptide modifications: H3K23me1 H3K27me2, binder concentration: 500 nM",0.002619 ± 2.1e-05
same,peptide microarray binding signal,"[2]; peptide modifications: H3K23me1 H3K27me2, binder concentration: 10 nM",0.00537 ± 9.5e-05
same,peptide microarray binding signal,"[2]; peptide modifications: H3K23me1 H3K27me2, binder concentration: 100 nM",0.00539 ± 7.3e-05
same,peptide microarray binding signal,[3]; [21],0.00217 ± 0.00021
same,peptide microarray binding signal,[3]; [22],0.00331 ± 4.7e-05
same,peptide microarray binding signal,[4]; [21],0.0018 ± 6.4e-05
same,peptide microarray binding signal,[4]; [22],0.00161 ± 3.1e-05
LATKAARKSAPAT [H3 20-32 L A T Kme A A R Kme3 S A P A T],peptide microarray binding signal,"[1]; peptide modifications: H3K23me1 H3K27me3, binder concentration: 50 nM",0.005266 ± 3.8e-05
same,peptide microarray binding signal,"[1]; peptide modifications: H3K23me1 H3K27me3, binder concentration: 500 nM",0.00848 ± 0.00016
same,peptide microarray binding signal,"[2]; peptide modifications: H3K23me1 H3K27me3, binder concentration: 10 nM",0.0135 ± 0.00027
same,peptide microarray binding signal,"[2]; peptide modifications: H3K23me1 H3K27me3, binder concentration: 100 nM",0.01991 ± 8.1e-05
same,peptide microarray binding signal,[3]; [23],0.0287 ± 0.0026
same,peptide microarray binding signal,[3]; [24],0.0313 ± 0.0019
same,peptide microarray binding signal,[4]; [23],0.078 ± 0.0011
same,peptide microarray binding signal,[4]; [24],0.0363 ± 0.0019
